Jurkat NFkB inh: inhibitors of induced NF-kB luciferase reporter, primary screen, TCR NF-kB activation inhibitor project, cell-based, luminescence, uHTS | Jurkat, PMA/ionomycin-induced NF-kB luciferase reporter | 330,000 tested, 0.53% active | inhibition, % at 4 µM; in the data active means inhibition above about 50%
Bfl-1 A1 inh: caspase 3/7 activation in MEF A1-2A-BIM cells, primary screen, A1 inhibitor project, cell-based, luminescence, HTS; Caspase-Glo 3/7 luminescence, 3 h; percent of clofoctol response, vehicle zero; caspase activation, % (concentration not given with the values); 330,000 tested, 0.066% active; AID 2462, 2010;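 active means over half of replicate activation scores above 10%, or exactly half above 10 with the replicate mean above 10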
697 NFkB inh: inhibitors of PMA/ionomycin-induced NF-kB reporter, 697 cells, primary screen, B-cell NF-kB inhibitor project, cell-based, luminescence, uHTS; 330,000 tested, 0.33% active; inhibition, % at 4 µM; 697 B-cell NF-kB luciferase reporter, 16 h; in the data active means inhibition above about 35%
Beta cell apopt: inhibitors of cytokine-induced beta cell apoptosis, primary screen, luminescence. protection from apoptosis, % (no concentration beside the values). 300,000 tested, 0.8% active. INS-1E cytokine-induced death, ATP luminescence, 48 h; percent of positive-control rescue, neutral wells zero;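 active means Every replicate reaches about 75%, or at least half do and their mean reaches it too, limit read from the data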;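 further: higher means more ATP so stronger rescue from cytokine killing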
NTR1 ag: agonists of human NTR1, primary screen, imaging, U2OS cells, beta-arrestin-GFP, high content | Neurotensin receptor type 1 (Homo sapiens), P30989 | NTR1-U2OS beta-arrestin-GFP spot imaging, agonist mode | activation, % at 20 µM | 330,000 tested, 0.17% active | AID 493036, 2011;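 active means activation at or above 40% of the spot to cytoplasm intensity ratio, with at least 20 cells analyzed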
Target sequence (P30989 whole entry, looked up): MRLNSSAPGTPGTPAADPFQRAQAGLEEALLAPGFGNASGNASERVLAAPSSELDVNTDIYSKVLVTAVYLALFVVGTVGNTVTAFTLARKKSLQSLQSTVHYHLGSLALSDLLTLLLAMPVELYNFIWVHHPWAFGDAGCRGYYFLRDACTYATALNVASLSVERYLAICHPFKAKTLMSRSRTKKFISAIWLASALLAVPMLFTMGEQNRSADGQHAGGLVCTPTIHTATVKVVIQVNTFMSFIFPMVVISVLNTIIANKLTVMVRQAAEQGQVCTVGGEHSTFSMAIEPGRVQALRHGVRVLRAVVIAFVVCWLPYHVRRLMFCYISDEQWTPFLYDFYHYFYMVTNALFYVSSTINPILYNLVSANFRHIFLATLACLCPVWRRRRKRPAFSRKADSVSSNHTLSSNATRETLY
Mdm2 MdmX PPI: inhibitors of human Mdm2-MdmX association, primary screen, cell-based, luminescence, split luciferase, SaOS-2, uHTS | Protein Mdm4 (Homo sapiens) + E3 ubiquitin-protein ligase Mdm2 (Homo sapiens), … | SaOS-2 split-luciferase Mdm2/MdmX complementation | inhibition, % at 8 µM | 330,000 tested, 3% active;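 active means inhibition of at least 50% at 8 µM in the primary screen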
Mdm2 MdmX conf: Mdm2-MdmX complex disruptors, retested hits, confirmation, luminescence, single concentration; shares compounds with Mdm2 MdmX PPI; Mdm2-MdmX binding, luminescent assay; inhibition, % at 8 µM; 10,000 tested, 55% active; AID 489028, 2010; in the data active means inhibition above about 40%
FLuc counter: full-length luciferase signal inhibition, confirmation, counter-screen for Mdm2/MdmX interaction inhibitor project, cell-based, single concentration, SaOS-2; shares compounds with Mdm2 MdmX PPI; SaOS-2 full-length luciferase counterscreen, luminescence; inhibition, % at 8 µM; 6,200 tested, 77% active; AID 504607, 2011;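 active means mean inhibition at 8 µM reaching about 37%, which flags the compound as non-specific, limit read from the data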;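 further: p53-null SaOS-2 cells with luciferase driven by a doxycycline-inducible promoter; compound on cells about two nights before reading with doxycycline added after day one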
Numbers stand for hits; 0 = inactive; - = not tested or not shown. Hits are enriched below; roughly 3.8% of the tested compounds scored in any of these assays.

SMILES | Jurkat NFkB inh | Bfl-1 A1 inh | 697 NFkB inh | Beta cell apopt | NTR1 ag | Mdm2 MdmX PPI | Mdm2 MdmX conf | others
COc1ccc(S(=O)(=O)NNC(=O)Nc2ccc(F)cc2)cc1 | 0 | 0 | 0 | 0 | 0 | 0 | -
Cc1ccc(-c2nc(C3CCN(S(=O)(=O)c4ccc(C(F)(F)F)cc4)CC3)no2)cc1 | 0 | 0 | 0 | 0 | 0 | 55.8 | 0
Cc1ccccc1NC1=C/C(=N\S(=O)(=O)c2ccc(C(=O)O)cc2)c2ccccc2C1=O | 0 | 0 | 0 | 107 | 0 | 85 | 0
O=[N+]([O-])c1ccc(Oc2cc(NC3CCCCCCC3)c([N+](=O)[O-])cc2[N+](=O)[O-])cc1 | 0 | 0 | 0 | 0 | 0 | 0 | -
O=C(Nc1cccc(Br)c1)c1cc2ccccc2o1 | 0 | 0 | 0 | 0 | 0 | 0 | -
COc1cccc(OCc2cc(C(=O)NCc3ccc4c(c3)OCO4)no2)c1 | 0 | 0 | 0 | 0 | 0 | 0 | -
C=CCNc1nc(NCc2ccccc2)c(C#N)c2c1CN(C)CC2 | 0 | 0 | 0 | 0 | 0 | 73.8 | 51.5 | FLuc counter=61.3
C=CCn1c(Sc2ncc([N+](=O)[O-])s2)n[nH]c1=O | 0 | 0 | 0 | 0 | 0 | 66.4 | 87.5 | FLuc counter=56.2
COc1ccc2cc3cc(C(=O)NCCN4CCc5ccccc5C4)sc3nc2c1 | 0 | 0 | 0 | 0 | 0 | 0 | -
CN1c2ccccc2C(C)(C)C12C=Nc1c(cc(N3CCOCC3)c3ccccc13)O2 (centres undefined) | 0 | - | 0 | - | 0 | 59 | 0
O=C(COc1ccc(Br)cc1CNCCc1ccccc1)NCc1ccccc1 | 0 | 0 | 0 | 0 | 0 | 55.7 | 0
Cc1cccc(OCCN2C(=O)C(=O)c3cccc(C)c32)c1 | 0 | 0 | 0 | - | 0 | 0 | -
CN1Cc2cc(C(=O)c3ccccc3O)cnc2NC1=O | 0 | 0 | 0 | 0 | 0 | 0 | -
CCOC(=O)c1c(C)[nH]c(C(C)=O)c1C | 0 | 0 | 0 | 0 | 0 | 0 | -
O=C(Nc1cc(Sc2ccccn2)cc([N+](=O)[O-])c1)c1ccc(Cl)cc1 | 0 | 0 | 0 | 75 | 0 | 52 | 0
CCNC(=O)C(=O)N/N=C/c1cc([N+](=O)[O-])ccc1O | 0 | 0 | 0 | 0 | 0 | 0 | -
OCCN1CCN(c2ncnc3c2c(-c2ccccc2)cn3-c2ccc(Br)cc2)CC1 | 0 | 0 | 0 | 0 | 0 | 55 | 0
C=CCNC(=S)NNC(=O)CCC(O)CCCCC (centres undefined) | 0 | 0 | 0 | 0 | 0 | 54 | 0
CC(=O)Nc1ccc(-c2csc(Nc3ccc(Cl)cn3)n2)cc1 | 0 | 0 | 0 | 0 | 0 | 0 | -
Cc1nn(-c2ccccc2)c(C)c1-c1nnc(-c2c(C)nn(-c3ccccc3)c2C)o1 | 0 | 0 | 0 | 0 | 0 | 56.0 | 0
Cc1c(C(=O)Nc2ccc(Cl)cc2)c2ccccn2c1C(=O)c1ccccc1 | 0 | 0 | 0 | 0 | 0 | 59 | 0
O=C(O)c1cc(-c2ccccc2Cl)n(-c2cccc(Cl)c2)n1 | 0 | 0 | 0 | - | 0 | 0 | -
FC(F)(F)c1cc(CCN2CCNC[C@@H]2Cc2ccccc2)cc(C(F)(F)F)c1 | 0 | 0 | 0 | 0 | 0 | 50.7 | 0
COc1cc2c(cc1OC)[C@@H](NC(=O)CCc1ccccc1)[C@H](OCc1ccccc1)C2 | - | - | 0 | - | 0 | 0 | -
CC(Sc1ccccc1F)C(=O)Nc1ccc2c(c1)OCCO2 (centres undefined) | 0 | 0 | 0 | 0 | 0 | 0 | -

High-throughput results: PubChem, several laboratories
